In PubChem BioAssay one finds composite z-score and z-score data, which are given here for 17 compounds.

Molecules are shown by their SMILES. The source made the active and inactive calls.

Assay [1] is described as follows: small molecules captured by biotinylated probe aFSTL3 – biochemical, small-molecule microarray, fluorescence 635/667, stem cell growth factor project, primary screen (AID 1064).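 Further: measures binding of the biotinylated anti-FSTL3 antibody to printed compounds.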 The following applies: higher = more signal.
The nature of assay [2]: binders from COS7 lysate, DM2A8 probe, primary screen, torsin A project, cell lysate, small-molecule microarray, fluorescence 635/667 (AID 1065). Particulars: higher = more signal, COS7 lysate expressing mutant human TOR1A.
Assay [3] can be described thus: small molecules captured by biotinylated probe aFGF2 – biochemical, small-molecule microarray, fluorescence 635/667, stem cell growth factor project, primary screen (AID 1067).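 Further: measures binding of biotinylated aFGF2 protein to printed compounds on slides; z-score merges feature fluorescence and signal-to-noise across triplicate slides.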 The following applies: higher = more signal.
Assay [4] is described as follows: small molecules captured by biotinylated probe aFGF10 – biochemical, small-molecule microarray, fluorescence 635/667, stem cell growth factor project, primary screen (AID 1071).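 Further: score merges 667 nm spot intensity and signal to noise from triplicate slides.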 The following applies: higher = more signal.
The target in assay [5] is Neurogenic locus notch homolog protein 2 (Homo sapiens) (UniProt Q04721). Kind of assay: small molecules binding Notch2 protein – biochemical, small-molecule microarray, 635 nm fluorescence, stem cell growth factors, primary screen (AID 1073). Particulars: higher = more signal.
Sequence of Neurogenic locus notch homolog protein 2 (Homo sapiens) (Q04721 whole entry, looked up, canonical isoform): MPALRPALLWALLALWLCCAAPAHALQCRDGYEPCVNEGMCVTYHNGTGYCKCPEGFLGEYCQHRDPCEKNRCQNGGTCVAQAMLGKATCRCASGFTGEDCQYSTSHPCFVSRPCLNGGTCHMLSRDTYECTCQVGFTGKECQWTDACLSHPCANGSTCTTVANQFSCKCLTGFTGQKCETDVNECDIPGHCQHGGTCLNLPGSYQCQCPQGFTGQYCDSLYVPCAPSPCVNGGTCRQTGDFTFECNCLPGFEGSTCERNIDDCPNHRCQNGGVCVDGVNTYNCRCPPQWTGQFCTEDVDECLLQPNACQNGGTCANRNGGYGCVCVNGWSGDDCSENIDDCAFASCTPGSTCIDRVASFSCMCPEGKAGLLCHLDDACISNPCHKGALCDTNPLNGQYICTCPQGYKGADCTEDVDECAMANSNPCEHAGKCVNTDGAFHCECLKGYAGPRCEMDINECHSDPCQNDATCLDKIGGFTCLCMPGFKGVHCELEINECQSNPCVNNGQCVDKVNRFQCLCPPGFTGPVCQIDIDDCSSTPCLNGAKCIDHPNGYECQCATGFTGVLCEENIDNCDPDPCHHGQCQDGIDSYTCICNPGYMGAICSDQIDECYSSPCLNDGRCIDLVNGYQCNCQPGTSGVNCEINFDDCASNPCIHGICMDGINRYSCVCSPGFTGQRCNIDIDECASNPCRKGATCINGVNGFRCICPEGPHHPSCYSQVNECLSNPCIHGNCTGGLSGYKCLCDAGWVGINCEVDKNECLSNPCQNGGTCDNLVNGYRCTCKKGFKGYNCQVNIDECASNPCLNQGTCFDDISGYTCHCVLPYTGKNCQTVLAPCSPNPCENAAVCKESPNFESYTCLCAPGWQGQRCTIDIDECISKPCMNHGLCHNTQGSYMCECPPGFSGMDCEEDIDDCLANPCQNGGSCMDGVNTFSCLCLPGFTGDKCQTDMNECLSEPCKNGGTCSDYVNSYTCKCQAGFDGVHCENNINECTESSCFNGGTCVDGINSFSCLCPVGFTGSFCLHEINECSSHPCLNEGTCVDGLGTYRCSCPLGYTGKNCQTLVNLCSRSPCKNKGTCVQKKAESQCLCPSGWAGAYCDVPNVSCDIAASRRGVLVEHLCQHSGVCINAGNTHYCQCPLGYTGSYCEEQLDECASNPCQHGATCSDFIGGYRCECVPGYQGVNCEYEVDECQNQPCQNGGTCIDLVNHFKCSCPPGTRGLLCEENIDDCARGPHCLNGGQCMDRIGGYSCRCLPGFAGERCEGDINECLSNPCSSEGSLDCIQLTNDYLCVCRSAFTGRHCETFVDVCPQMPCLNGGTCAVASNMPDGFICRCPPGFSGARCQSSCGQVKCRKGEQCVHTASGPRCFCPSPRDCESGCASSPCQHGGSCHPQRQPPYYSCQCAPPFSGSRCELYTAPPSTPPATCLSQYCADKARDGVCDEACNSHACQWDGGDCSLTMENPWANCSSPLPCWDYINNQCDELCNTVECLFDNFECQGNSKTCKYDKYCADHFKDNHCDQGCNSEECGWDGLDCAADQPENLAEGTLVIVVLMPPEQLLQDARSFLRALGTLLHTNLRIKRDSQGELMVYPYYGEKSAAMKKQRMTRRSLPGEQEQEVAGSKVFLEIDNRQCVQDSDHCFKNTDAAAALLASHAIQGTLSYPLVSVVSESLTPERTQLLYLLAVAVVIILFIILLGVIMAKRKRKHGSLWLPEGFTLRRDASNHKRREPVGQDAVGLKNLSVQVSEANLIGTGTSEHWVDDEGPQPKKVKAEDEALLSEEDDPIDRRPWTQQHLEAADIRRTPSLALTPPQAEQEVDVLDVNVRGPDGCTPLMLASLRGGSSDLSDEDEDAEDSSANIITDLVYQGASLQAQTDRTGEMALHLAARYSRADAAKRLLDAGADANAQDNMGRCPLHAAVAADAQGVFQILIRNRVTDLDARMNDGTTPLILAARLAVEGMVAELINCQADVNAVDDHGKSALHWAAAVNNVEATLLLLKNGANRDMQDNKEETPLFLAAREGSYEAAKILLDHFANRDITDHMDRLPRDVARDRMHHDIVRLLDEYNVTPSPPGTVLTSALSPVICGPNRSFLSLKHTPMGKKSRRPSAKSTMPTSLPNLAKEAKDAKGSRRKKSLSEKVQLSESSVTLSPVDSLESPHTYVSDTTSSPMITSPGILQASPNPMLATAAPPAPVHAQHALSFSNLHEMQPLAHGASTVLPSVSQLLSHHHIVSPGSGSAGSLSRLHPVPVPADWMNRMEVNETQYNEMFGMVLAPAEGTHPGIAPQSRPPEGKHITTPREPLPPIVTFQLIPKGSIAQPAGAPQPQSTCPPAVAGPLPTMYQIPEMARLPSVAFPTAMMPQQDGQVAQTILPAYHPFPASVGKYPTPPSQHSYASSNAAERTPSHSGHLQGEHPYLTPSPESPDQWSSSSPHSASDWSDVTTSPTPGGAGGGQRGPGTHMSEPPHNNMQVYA
Assay [6] addresses Pro-neuregulin-1, membrane-bound isoform (Homo sapiens) (UniProt Q02297). Kind of assay: small molecules binding neuregulin-1 protein – biochemical, small-molecule microarray, fluorescence 635/667, psychiatric disease protein project, primary screen (AID 1075).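 Further: score combines 667 nm spot fluorescence with signal to noise.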 The following applies: NRG1 binding, 635 nm fluorescence, higher = more signal.
For assay [7], the system named is Neuregulin-1 EGF-like domain. Kind of assay: small molecules binding NRG1 EGF domain – biochemical, small-molecule microarray, 635 nm fluorescence, primary screen (AID 1081).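 Further: binding of the protein to compounds printed on small-molecule microarray slides.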 The following applies: higher = more signal.
The nature of assay [8]: FRG1 expression reporter modulators in myotubes – cell-based, C2C12 myotubes, firefly/Renilla luciferase, luminescence, FRG1 inhibition for FSHD, primary screen (AID 1084). Particulars: FRG1 promoter luciferase, higher = more signal, called active from +8 up or from −8 down.
A short description of assay [9]: small molecules captured by biotinylated probe aFST – biochemical, small-molecule microarray, fluorescence 635/667, stem cell growth factor project, primary screen (AID 1086).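 Further: score merges 667 nm fluorescence with signal-to-noise of each printed compound spot.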 Particulars: higher = more signal.
Assay [10] is described as follows: binders of probe aHhip on microarray, primary screen, stem cell growth factor project, biochemical, small-molecule microarray, fluorescence 635/667 (AID 1087).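 Further: score merges spot fluorescence at 667nm with spot signal to noise ratio.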 Particulars: higher = more signal.

Sequence of Pro-neuregulin-1, membrane-bound isoform (Homo sapiens) (Q02297 whole entry, looked up, the tested form may be a part, canonical isoform): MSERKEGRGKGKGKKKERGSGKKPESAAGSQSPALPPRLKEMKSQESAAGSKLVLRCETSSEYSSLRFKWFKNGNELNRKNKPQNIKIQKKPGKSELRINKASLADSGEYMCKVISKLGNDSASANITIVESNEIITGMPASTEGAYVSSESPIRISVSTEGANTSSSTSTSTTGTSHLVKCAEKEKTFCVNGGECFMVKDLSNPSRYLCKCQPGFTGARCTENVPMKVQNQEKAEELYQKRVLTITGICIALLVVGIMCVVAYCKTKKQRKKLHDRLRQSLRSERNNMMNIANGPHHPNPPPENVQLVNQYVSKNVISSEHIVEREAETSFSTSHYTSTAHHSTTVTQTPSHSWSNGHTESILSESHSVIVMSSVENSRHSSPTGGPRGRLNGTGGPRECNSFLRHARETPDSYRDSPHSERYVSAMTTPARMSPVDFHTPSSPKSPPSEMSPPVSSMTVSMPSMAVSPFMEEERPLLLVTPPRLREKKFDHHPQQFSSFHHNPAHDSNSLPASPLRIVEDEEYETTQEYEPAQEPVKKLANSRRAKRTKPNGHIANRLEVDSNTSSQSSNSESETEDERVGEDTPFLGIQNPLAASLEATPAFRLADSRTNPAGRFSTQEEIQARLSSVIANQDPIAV

For the compound `O=C1[C@H]2[C@H]3[C@H](O)[C@H](O)CC(=NOCc4ccccc4)[C@H]3CC[C@H]2C(=O)N1c1cccc(Oc2ccccc2)c1`, the composite z-score in assay [1] is -0.602; in assay [2], 0.154; in assay [3] it was -0.052; in assay [4] it was 0.919; in assay [5], 0.554; in assay [6] it was 0.391. Also, the composite z-score came to 1.16 in assay [7], 0.4 in assay [9] and 0.0053 in assay [10]. In [8], the z-score was 0.335 (inactive).
For the compound `CCOC(=O)[C@H](CC(C)C)NC(=O)CCC1CC(OC(=O)NCc2cccc3ccccc23)CC2(CCCC(COC(=O)NCCc3ccccc3OC)O2)O1` (stereo not given in full), the composite z-score was -0.414 in [1]; 0.301 in assay [2]; -0.108 in assay [3]; 0.433 in assay [4]; 1.14 in assay [5]; 0.174 in assay [6]. Besides, the figures for the composite z-score in [7], in assay [9] and in [10] were 0.882, 0.402 and -0.134, respectively. In assay [8], the z-score was 0.0171 (inactive).
In the case of `C[C@@H](c1ccccc1)N1C(=O)[C@H]2[C@H]3[C@H](O)[C@H](O)CC(=NOC[C@@H](O)COCc4ccco4)[C@@H]3CC[C@H]2C1=O`, the composite z-score is 0.193 in assay [1]; 0.068 in [2]; -0.159 in [3]; -0.141 in assay [4]; -1.02 in assay [5]; -0.717 in [6]. The values for the composite z-score in assay [7], in assay [9] and in assay [10] were -0.647, 0.0275 and -0.137, respectively. Moreover, the z-score in assay [8] was -0.0058 (inactive).
As to `COC(=O)CC=C[C@@H](C)[C@@H](C=NO[C@@H](C)c1cc(-c2c(C)cc(C)cc2C)no1)OC`, the composite z-score is 1.46 in assay [1]; -1.99 in [2]; -0.159 in assay [3]; -0.806 in [4]; -1.69 in assay [5]; -0.674 in [6]. Moreover, the composite z-score was -0.714 in assay [7], -0.358 in [9] and -0.0672 in [10]. In assay [8], the z-score is 0.8 (inactive).
Turning to `CCOC(=O)NN=C1C[C@@H](O)[C@@H](O)[C@@H]2[C@@H]3C(=O)N(C(C)(C)C)C(=O)[C@@H]3CC[C@@H]12`, the composite z-score is -0.295 in assay [1]; 0.721 in [2]; 0.0014 in assay [3]; 0.177 in [4]; 0.394 in assay [5]; -0.904 in [6]. The composite z-score in assay [7] was -1.83; in [9], 0.577; in [10], -0.0994. Further, the z-score in [8] was -0.0445 (inactive).
Take `O=C1NC(=O)C2C1C=CC(C(O)Cc1ccccc1)N2Nc1ccccn1` (stereo not given): the composite z-score in assay [1] is -0.368; in assay [2], 0.0052; in assay [3], -0.0154; in assay [4] it was 0.477; in assay [5], 1.14; in assay [6], 1.79. In addition, the composite z-score in assay [7] is 0.934; in assay [9], 0.494; in assay [10], -0.0618. For the same compound, the z-score in assay [8] was -0.518 (inactive).
As for `CC(C)=NOCc1ccc(-c2cc(-c3ccccc3)no2)cc1`, the composite z-score was -0.474 in assay [1]; -0.191 in assay [2]; -0.0788 in assay [3]; 0.241 in [4]; 0.29 in assay [5]; -0.225 in assay [6]. In addition, the composite z-score is 0.123 in assay [7], 0.0003 in [9] and -0.0296 in [10]. For the same compound, the z-score in assay [8] was -0.172 (inactive).
For `Cc1ccc(C2CC=C(C(=O)O)CN2S(=O)(=O)c2ccc(C)cc2)cc1` (stereo not given), the composite z-score in assay [1] is 0.004; in assay [2], 0.157; in assay [3] it was -0.0258; in assay [4], 0.0852; in assay [5], 0.677; in [6] it was 1.97. The composite z-score was determined as 0.937 in assay [7], 0.374 in assay [9] and 0.0749 in assay [10]. Further, the z-score in [8] was -2.06 (inactive).
In the case of `C[C@@H]1C=CCC(=O)OC[C@H](C)C(=O)OC[C@H]2O[C@H]1C=C[C@H]2O`, the composite z-score in assay [1] is -0.414; in [2], 0.304; in assay [3], 0.0033; in assay [4] it was 0.44; in assay [5], 0.112; in assay [6], -0.175. The results for the composite z-score in assay [7], in assay [9] and in [10] were 0.615, 0.512 and 0.106, respectively. The z-score in assay [8] was -0.538 (inactive).
Consider `COC(=O)[C@H](C)NC(=O)CCC1CC(OC(=O)NCc2cccc3ccccc23)CC2(CCCC(COC(=O)NCCc3ccc(Cl)cc3)O2)O1` (stereo not given in full), for which the composite z-score in assay [1] is -0.489; in [2], -0.0486; in assay [3], -0.0788; in assay [4], 0.487; in [5], 1.09; in assay [6] it was 0.567. For the same compound, the composite z-score in assay [7] was 0.73; in assay [9] it was 0.171; in [10] it was -0.0994. In addition, in [8], the z-score was 1.93 (inactive).
In the case of `O=C1O[C@@H](c2ccccc2)[C@@H](c2ccccc2)N2[C@@H](c3ccc(O)cc3)[C@]3(C(=O)Nc4ccccc43)[C@@H](C(=O)O)[C@H]12`, the composite z-score in assay [1] was -0.149; in assay [2], 0.227; in [3], -0.0969; in [4], 0.46; in assay [5] it was 0.0863; in assay [6] it was 1.67. Besides, the composite z-score is 1.08 in assay [7], 0.231 in assay [9] and -0.0212 in assay [10]. Besides, the z-score in assay [8] was -1.09 (inactive).
For `COC(=O)CC=C[C@H](C)[C@@H](OCc1ccccc1Br)C(C)C`, the composite z-score in [1] is -0.188; in [2], 0.398; in assay [3], -0.191; in [4], 0.189; in assay [5] it was 0.0089; in [6] it was -0.252. For the same compound, the composite z-score in assay [7] is -0.334; in [9], -0.0799; in [10] it was -0.306. For the same compound, the z-score in [8] was -0.749 (inactive).
As to `COC(=O)[C@@]1(Cc2ccc(OC)cc2)[C@H]2c3cc(C(=O)N4CCCC4)n(Cc4cc(F)c(F)c(F)c4)c3C[C@H]2CN1C(=O)c1ccccc1`, the composite z-score in assay [1] was found to be 2.91; in assay [2], 1.05; in assay [3], 0.746; in assay [4] it was 1.19; in assay [5], 1.82; in [6] it was 1.62. The composite z-score was found to be 1.19 in assay [7], 3.01 in [9] and 1.88 in assay [10]. In addition, the z-score in [8] was -0.104 (inactive).
With `C=COC[C@H]1CN2[C@@H](CC[C@@H](C)[C@@H]2c2ccc(Br)cc2)C(=O)O1`, the composite z-score in assay [1] was -0.6; in [2], 0.268; in [3], -0.151; in assay [4], 0.581; in assay [5], 0.793; in [6], 0.0578. For the same compound, the composite z-score in [7] turned out to be 1.12; in assay [9], 0.355; in assay [10] it was 0.0373. In addition, the z-score in [8] was -0.688 (inactive).
Regarding `CCN1C(=O)[C@H]2[C@H]3[C@H](O)[C@H](O)CC(=NOCc4ccccc4)[C@@H]3CC[C@H]2C1=O`, the composite z-score is -0.239 in assay [1]; 0.441 in assay [2]; -0.197 in assay [3]; 0.31 in assay [4]; 0.931 in assay [5]; -0.195 in assay [6]. Further, the composite z-score in assay [7] is 0.567; in [9], 0.0882; in [10], -0.3. Also, the z-score in [8] was -0.641 (inactive).
As for `COC(=O)C1=CCC(c2cccc(Cl)c2)O1` (stereo not given), the composite z-score in assay [1] was 0.005; in assay [2] it was -0.0992; in assay [3], -0.0901; in assay [4], 0.0994; in assay [5] it was -0.104; in assay [6], 1.25. Further, the composite z-score in assay [7] was 0.584; in assay [9] it was -0.0195; in [10], 0.0749. In addition, in [8], the z-score is -0.912 (inactive).
For `[N-]=[N+]=NCc1ccccc1[C@@H]1OC(c2ccc(OCCCO)cc2)=N[C@]1(Cc1ccccc1)C(=O)N1CCOCC1`, the composite z-score in assay [1] amounted to 0.351; in [2], 1.51; in assay [3], 0.122; in assay [4], 0.875; in assay [5], 1.55; in [6] it was 1.68. For the same compound, the composite z-score was 1.25 in assay [7], 0.804 in [9] and 0.778 in assay [10]. Also, the z-score in assay [8] is -1.42 (inactive).
